PI5P4K alpha inh = blocks human PI5P4K alpha kinase activity | max response, % | 330,000 tested, 1.2% active | PI5P4Kalpha enzyme, ADP-Glo luminescence, 60 min; hits give low values | P48426 | AID 652105; active = max response of -50% or lower; inconclusive = between -30% and -50%; inactive = -30% or higher; note: value at the top dose of about 77 µM
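ADP-Glo luminescence end-point after a 60 min room-temperature kinase reaction. PI5P4Kalpha and substrate in HEPES pH 7.4 buffer with EGTA, 0.1% CHAPS and 5% DMSO; ATP at 5 microM final.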
G9a inh = inhibitors of human histone lysine methyltransferase G9a. G9a H3K9 monomethylation, AlphaScreen, 2 h. AID 504332. Potency, µM (series often up to 102 µM), hits mostly inhibitors. Q96KQ7. 350,000 tested, 8.8% active; note: nearly all actives have a fitted effect of over 75% in size
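AlphaScreen detection with an anti-monomethyl H3K9 antibody quantified product after a 2 h room-temperature reaction containing 500 nM biotinylated H3K9 peptide, 20 µM SAM and 20 nM enzyme, which had been preincubated 15 min with compound.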
BAZ2B block = BAZ2B (human) inhibition | Q9UIF8 | AlphaScreen BAZ2B-H3K14Ac peptide displacement | Potency, µM (doses to about 114 µM), usual class: inhibitors | 360,000 tested, 4.4% active | AID 504333; note: nearly all actives have a fitted effect of over 60% in size
Target sequence (Q9UIF8 whole entry, looked up): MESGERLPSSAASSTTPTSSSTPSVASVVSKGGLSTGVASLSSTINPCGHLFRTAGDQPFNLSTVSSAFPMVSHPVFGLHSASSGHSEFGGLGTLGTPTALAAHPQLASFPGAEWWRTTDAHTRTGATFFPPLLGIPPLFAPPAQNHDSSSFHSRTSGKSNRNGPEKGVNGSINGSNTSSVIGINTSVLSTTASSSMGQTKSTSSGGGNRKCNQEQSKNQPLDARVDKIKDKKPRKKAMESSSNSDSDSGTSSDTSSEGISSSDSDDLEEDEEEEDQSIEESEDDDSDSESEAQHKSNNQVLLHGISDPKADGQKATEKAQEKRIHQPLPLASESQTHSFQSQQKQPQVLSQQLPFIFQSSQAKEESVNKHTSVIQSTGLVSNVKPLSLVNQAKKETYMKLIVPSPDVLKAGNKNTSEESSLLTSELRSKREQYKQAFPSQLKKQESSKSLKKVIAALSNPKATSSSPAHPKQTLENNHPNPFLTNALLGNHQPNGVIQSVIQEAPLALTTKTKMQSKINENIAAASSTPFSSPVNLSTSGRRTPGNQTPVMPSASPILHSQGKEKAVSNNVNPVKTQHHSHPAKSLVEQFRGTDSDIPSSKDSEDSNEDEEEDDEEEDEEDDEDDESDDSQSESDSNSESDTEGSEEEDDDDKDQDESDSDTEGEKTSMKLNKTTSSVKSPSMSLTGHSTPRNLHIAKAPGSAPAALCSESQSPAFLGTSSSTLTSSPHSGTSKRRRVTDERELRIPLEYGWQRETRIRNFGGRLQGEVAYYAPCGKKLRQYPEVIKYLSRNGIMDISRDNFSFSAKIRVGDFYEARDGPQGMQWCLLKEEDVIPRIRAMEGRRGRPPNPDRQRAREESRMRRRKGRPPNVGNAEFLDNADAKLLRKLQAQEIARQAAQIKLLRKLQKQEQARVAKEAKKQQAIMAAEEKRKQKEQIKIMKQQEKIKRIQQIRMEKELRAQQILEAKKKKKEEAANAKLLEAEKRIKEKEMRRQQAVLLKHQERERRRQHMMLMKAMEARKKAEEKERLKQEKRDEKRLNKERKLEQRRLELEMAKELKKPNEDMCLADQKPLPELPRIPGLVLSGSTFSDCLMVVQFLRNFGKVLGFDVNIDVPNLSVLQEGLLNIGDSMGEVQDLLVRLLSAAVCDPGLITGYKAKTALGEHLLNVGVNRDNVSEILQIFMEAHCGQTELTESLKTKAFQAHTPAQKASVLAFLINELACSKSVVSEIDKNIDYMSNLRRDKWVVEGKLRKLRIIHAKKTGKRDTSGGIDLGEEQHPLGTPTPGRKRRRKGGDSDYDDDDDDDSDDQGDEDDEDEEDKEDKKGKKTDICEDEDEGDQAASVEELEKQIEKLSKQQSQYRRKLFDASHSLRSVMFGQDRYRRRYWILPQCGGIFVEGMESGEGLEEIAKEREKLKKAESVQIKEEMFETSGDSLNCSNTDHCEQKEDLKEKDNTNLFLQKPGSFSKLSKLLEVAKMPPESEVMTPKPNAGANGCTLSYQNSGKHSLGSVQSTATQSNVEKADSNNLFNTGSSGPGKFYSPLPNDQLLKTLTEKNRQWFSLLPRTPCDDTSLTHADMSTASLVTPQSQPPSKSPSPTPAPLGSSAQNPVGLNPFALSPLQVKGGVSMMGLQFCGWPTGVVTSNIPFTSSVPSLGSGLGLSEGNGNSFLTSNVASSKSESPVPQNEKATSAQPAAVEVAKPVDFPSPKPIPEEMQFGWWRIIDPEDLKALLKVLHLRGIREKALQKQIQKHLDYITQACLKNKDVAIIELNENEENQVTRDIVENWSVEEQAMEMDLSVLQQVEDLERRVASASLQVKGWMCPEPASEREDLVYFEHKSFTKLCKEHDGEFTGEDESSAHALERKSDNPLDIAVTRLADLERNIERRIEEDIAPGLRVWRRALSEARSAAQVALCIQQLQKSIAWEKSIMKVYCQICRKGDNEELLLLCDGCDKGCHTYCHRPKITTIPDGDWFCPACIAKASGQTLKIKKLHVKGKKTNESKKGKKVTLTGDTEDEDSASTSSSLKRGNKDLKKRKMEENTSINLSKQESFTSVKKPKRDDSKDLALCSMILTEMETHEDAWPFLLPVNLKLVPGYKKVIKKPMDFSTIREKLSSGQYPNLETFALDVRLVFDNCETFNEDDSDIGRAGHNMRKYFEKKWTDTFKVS
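AlphaScreen luminescence quantifies BAZ2B engagement of H3K14Ac peptide; the protein and biotinylated peptide are both at 50 nM final, buffer PBS pH 7.4 with 0.01% Tween-20, all steps at room temperature.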
JMJD2A Tudor = inhibitors of human JMJD2A Tudor domain; AlphaScreen JMJD2A-Tudor / H3K4me3 peptide binding; Potency, µM (doses to about 114 µM), usual class: inhibitors; O75164; AID 504339; 390,000 tested, 4.4% active; note: nearly all actives have a fitted effect of over 50% in size
HP1b chromo inh = inhibitors of HP1-beta chromodomain binding to methylated histone tails; P83916; AlphaScreen HP1-beta / biotin-H3K9me3 peptide binding; Potency, µM (series often up to 114 µM), usual class: inhibitors; 390,000 tested, 0.56% active; note: nearly all actives have a fitted effect of over 70% in size
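AlphaScreen: HP1-beta (50 nM) preformed 30 min with biotin-H3(1-18)K9me3 peptide (50 nM) in PBS pH 7.4, 0.01% Tween-20. Compound added for 30 min at RT, then streptavidin donor/nickel chelate acceptor beads (10 ug/mL) for 30 min.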
PLK1 PBD inh = inhibitors of human PLK1 polo-box domain binding; P53350; Plk1 PBD binding of FITC phosphopeptide, fluorescence polarization; Potency, µM, actives largely listed as inhibitors; 360,000 tested, 2.8% active; note: series mostly up to about 57 µM; nearly all actives have a fitted effect of over 65% in size
A number is an active result; – = inactive; ? = inconclusive; · = not tested or not shown; [ ] = remark or other dose. Shown are actives, neighbours in structure and some others; about 12% of the full set was active somewhere. Unless noted, calls come from the whole dose curve; as a rule, active = well fitted curve in the direction sought with a large enough effect; inconclusive = small, poorly fitted or top-dose-only effect, or another doubt; inactive = no such curve, though single readings can be large; an effect the other way counts as inactive or inconclusive.

SMILES	PI5P4K alpha inh	G9a inh	BAZ2B block	JMJD2A Tudor	HP1b chromo inh	PLK1 PBD inh
Cc1nnc(C)n1/N=C/c1cc(Br)cc(Br)c1O	-50	1.6µM	50µM	–	–	–
O=C(NNC(=S)NC(=O)c1ccccc1[N+](=O)[O-])c1ccccc1[N+](=O)[O-]	·	?	–	–	–	–
CC(=NNC(=S)N1CCCCC1)c1cccc(C)n1	–	·	·	25µM	?	?
COc1ccc(C2=C(Nc3ccc(Br)c(C)c3)c3ccccc3C2=O)cc1	·	2.8µM	?	?	?	·
O=C(c1ccccc1)N1CCN(c2ccc([N+](=O)[O-])c(NCc3cccnc3)c2)CC1	–	–	–	?	?	–
Cc1ccc(N=Nc2ccc(O)c(P(=O)(c3ccccc3)c3ccccc3)c2)cc1	–	?	?	11µM	–	?
O=C(Nc1nnc(SCC(=O)N2CCCCC2)s1)C1CCCCC1	·	4µM	–	–	–	–
Oc1cccc2c(NC(=S)Nc3ccc(SC(F)F)cc3)cccc12	–	40µM	45µM	?	?	–
CC1(C)Cc2c(C#N)c(N3CCN(C(=O)c4ccccc4)CC3)nc(-c3ccco3)c2CS1	?	14µM	50µM	–	–	?
CN1CCN(CC(O)COc2ccc(OCC(O)CN3CCN(C)CC3)cc2)CC1 (configuration not stated)	–	–	–	–	–	–
COc1cccc(Nc2ncc3nc(-c4ccccc4)c(=O)n(Cc4cccs4)c3n2)c1	·	–[0.501 µM]	·	·	·	·
S=C1SCN(Cc2ccco2)CN1Cc1ccco1	–	–	–	–	–	–
COC(=O)CSc1nnc(-c2ccc3c(c2)OCO3)n1C	–	–	–	–	–	–
O=C(CCS(=O)(=O)c1ccc(Cl)cc1)Nc1nnc(-c2ccco2)o1	–	–	?	?	–	–
O=C(O)c1ccc(N=Nc2c(O)[nH]c3ccc(Br)cc23)cc1	–	–[2.33 µM]	79µM	?	–	?
COc1ccc(Nc2nc(-c3c[nH]c4ccccc34)cs2)cc1	–	?	45µM	–	–	–
Cc1cccc(-c2nnc(NC(=O)c3ccc(Cl)cc3)o2)c1	·	8.9µM	–	–	–	–
COc1cc(-c2ccc3ncnc(NCc4nc(C)cs4)c3c2)cc(OC)c1OC	·	·	·	–	·	·
COc1ccccc1-c1cc(-c2ccc(C)cc2)nc(SCc2nnc(-c3ccccc3)o2)c1C#N	–	11µM	–	–	–	21µM
COc1ccc(-c2nc(-c3ccccc3)c(-c3cc([N+](=O)[O-])ccc3C)[nH]2)cc1O	–	50µM	40µM	45µM	?	–
Cn1c(=O)cc(SCC(=O)NCc2ccc(F)cc2)c2cc(Cl)ccc21	·	–	?	–	–	·
COc1cc(C)c(/C=C/C(C)=C/C=C/C(C)=C/C(=O)O)c(C)c1C	–	?	·	56µM	–	30µM
Cc1ccccc1-n1c(-c2ccc3ccccc3n2)n[nH]c1=S	–	14µM	–	–	–	–
Cc1ccc2c(c1)c1c(n2CC(O)CNC(C)(C)C)CCCC1 (configuration not stated)	–	50µM	45µM	45µM	–	–
CCOc1ccc(C(=O)c2cn(Cc3ccccc3)c3c(F)cc(F)cc3c2=O)cc1	·	–	–	–	–	·
SMILES	PI5P4K alpha inh	G9a inh	BAZ2B block	JMJD2A Tudor	HP1b chromo inh	PLK1 PBD inh
CCCCNCc1cccn1-c1ccccc1	–	?	71µM	5µM	?	–
COc1ccccc1CN1CCCCC1C(=O)O (configuration not stated)	–	–	–	35.5µM	–	–
Cc1cc(C(=O)N[C@H](c2ccccc2)[C@@]2(C)C[C@@H]2[C@@H](C)C(=O)Nc2ccc3ccccc3c2)n(C)n1	–	–	–	–	–	–
N#C/C(=C/c1cn(-c2ccccc2)nc1-c1cccc(OCc2ccccc2)c1)C(=O)NCCCn1ccnc1	–	–	10µM	39.8µM	?	–
Cc1cc(C)c2c(CN3CCCC3)cc(=O)oc2c1	–	·	·	·	·	–
Cn1c(C(=O)c2ccncc2)cc2ccccc21	–	–	–	–	–	–
C/C(=N/NC(=O)CNC(=O)c1ccccc1F)c1ccc2c(c1)CCCC2	-67	–	–	32µM	–	8.4µM

Screens: PubChem BioAssay, National Center for Advancing Translational Sciences (NCATS)
